# Experimental data reported in the supplement of paper PMC8728848.
# This excerpt belongs to a sample that is enriched for the strongest signals.
# B1: rAAL-2 (Agrocybe aegerita) (protein)
# chain: MTSNVITQDLPIPVASRGFADIVGFGLDGVVIGRNAVNLQPFLAVKNFAQNAGGWLTTKHVRLIADTTGTGKGDIVGFGNAGVYVSVNNGKNTFADPPKMVIANFGYDAGGWRVEKHLRYLADIRKIGRADIIGFGEKGVLVSRNNGGLNFGPATLVLKDFGYDAGGWRLDRHLRFLADVTGNGHLDIVGFGDKHVFISRNNGDGTFAPAKSVIDNFCIDAGGWKIGDHPRFVADLTGDGTADIIGCGKAGCWVALNNGGGVFGQVKLVINDFGTDKGWQAAKHPRFIADLTGNGRGDVVGFGNAGVYVALNNGDGTFQSAKLVLKDFGVQQGWTVSKHRRFVVDLTGDGCADIIGFGEKETLVSYNDGKGNFGPVKALTNDFSFSGGKWAPETTVCWMANLDSSRH
# Columns and labels:
# Assay in all cases: glycan array binding signal (z-score within array); higher = stronger binding
# Settings in all cases: glycan notation: IUPAC condensed, linker removed
# [1] = target: GlcNAc(a1-4)Gal(b1-4)GlcNAc(b1-3)Gal(b1-4)GlcNAc(b1-3)Gal(b1-4)GlcNAc
# Outline: (§1)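 Negative Z-scores can be read as non-binding. The Z-score is calculated within each array and then averaged across arrays of one protein sequence at different concentrations or buffers and across linkers. Arrays, 3228 in all, were curated from the Consortium for Functional Glycomics database and kept only where the protein sequence was available.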
# [2] = target: GlcNAc(a1-4)Gal(b1-4)GlcNAc(b1-3)Gal(b1-4)[Fuc(a1-3)]GlcNAc(b1-3)Gal(b1-4)[Fuc(a1-3)]GlcNAc
# Outline: as §1
# [3] = target: GlcNAc(b1-2)Man(a1-3)[GlcNAc(b1-4)][GlcNAc(b1-2)Man(a1-6)]Man(b1-4)GlcNAc(b1-4)[Fuc(a1-6)]GlcNAc
# Outline: as §1
# [4] = target: GlcNAc(b1-3)Gal(b1-4)GlcNAc
# Outline: as §1
# [5] = target: GlcNAc(b1-3)Gal(b1-4)GlcNAc(b1-3)Gal(b1-4)GlcNAc(b1-2)Man(a1-3)[GlcNAc(b1-3)Gal(b1-4)GlcNAc(b1-3)Gal(b1-4)GlcNAc(b1-2)Man(a1-6)]Man(b1-4)GlcNAc(b1-4)GlcNAc
# Outline: as §1
# [6] = target: GlcNAc(b1-3)Gal(b1-4)GlcNAc(b1-3)Gal(b1-4)GlcNAc(b1-2)Man(a1-3)[GlcNAc(b1-3)Gal(b1-4)GlcNAc(b1-3)Gal(b1-4)GlcNAc(b1-2)Man(a1-6)]Man(b1-4)GlcNAc(b1-4)[Fuc(a1-6)]GlcNAc
# Outline: as §1
# [7] = target: GlcNAc(b1-3)Gal(b1-4)GlcNAc(b1-3)Gal(b1-4)GlcNAc(b1-3)Gal(b1-4)GlcNAc(b1-2)Man(a1-3)[GlcNAc(b1-3)Gal(b1-4)GlcNAc(b1-3)Gal(b1-4)GlcNAc(b1-3)Gal(b1-4)GlcNAc(b1-2)Man(a1-6)]Man(b1-4)GlcNAc(b1-4)[Fuc(a1-6)]GlcNAc
# Outline: as §1
# [8] = target: GlcNAc(b1-3)Gal(b1-4)GlcNAc(b1-3)Gal(b1-4)GlcNAc(b1-3)Gal(b1-4)GlcNAc(b1-3)Gal(b1-4)GlcNAc(b1-2)Man(a1-3)[GlcNAc(b1-3)Gal(b1-4)GlcNAc(b1-3)Gal(b1-4)GlcNAc(b1-3)Gal(b1-4)GlcNAc(b1-3)Gal(b1-4)GlcNAc(b1-2)Man(a1-6)]Man(b1-4)GlcNAc(b1-4)GlcNAc
# Outline: as §1
# [9] = target: GlcNAc(b1-3)Gal(b1-4)GlcNAc(b1-3)Gal(b1-4)GlcNAc(b1-3)Gal(b1-4)GlcNAc(b1-3)Gal(b1-4)GlcNAc(b1-2)Man(a1-3)[GlcNAc(b1-3)Gal(b1-4)GlcNAc(b1-3)Gal(b1-4)GlcNAc(b1-3)Gal(b1-4)GlcNAc(b1-3)Gal(b1-4)GlcNAc(b1-2)Man(a1-6)]Man(b1-4)GlcNAc(b1-4)[Fuc(a1-6)]GlcNAc
# Outline: as §1
# GlcNAc(b1-3)GalNAc = target: GlcNAc(b1-3)GalNAc
# Outline: as §1
# [10] = target: GlcNAc(b1-3)[GlcNAc(b1-4)][GlcNAc(b1-6)]GlcNAc
# Outline: as §1
# GlcNAc3Prop(b1-4)GlcNAc = target: GlcNAc3Prop(b1-4)GlcNAc
# Outline: as §1
# [11] = target: Neu5Ac(a2-3)Gal(b1-3)GalNAc(b1-3)Gal(a1-4)Gal(b1-4)Glc
# Outline: as §1
# [12] = target: Neu5Ac(a2-3)Gal(b1-3)GalNAc(b1-4)[Neu5Ac(a2-8)Neu5Ac(a2-3)]Gal(b1-4)Glc
# Outline: as §1
# [13] = target: Neu5Ac(a2-3)Gal(b1-3)[Fuc(a1-4)]GlcNAc
# Outline: as §1
# Neu5Ac(a2-3)Gal(b1-4)Glc = target: Neu5Ac(a2-3)Gal(b1-4)Glc
# Outline: as §1
# [14] = target: Neu5Ac(a2-3)Gal(b1-4)GlcNAc
# Outline: as §1
# [15] = target: Neu5Ac(a2-3)Gal(b1-4)GlcNAc(b1-2)Man(a1-3)[GlcNAc(b1-4)][Neu5Ac(a2-3)Gal(b1-4)GlcNAc(b1-2)Man(a1-6)]Man(b1-4)GlcNAc(b1-4)GlcNAc
# Outline: as §1
# [16] = target: Neu5Ac(a2-3)Gal(b1-4)GlcNAc(b1-2)[Neu5Ac(a2-3)Gal(b1-4)GlcNAc(b1-6)]Man(a1-6)[Neu5Ac(a2-3)Gal(b1-4)GlcNAc(b1-2)Man(a1-3)][GlcNAc(b1-4)]Man(b1-4)GlcNAc(b1-4)GlcNAc
# Outline: as §1
# Neu5Ac(a2-6)Gal(b1-4)Glc = target: Neu5Ac(a2-6)Gal(b1-4)Glc
# Outline: as §1
# [17] = target: Neu5Ac(a2-6)Gal(b1-4)GlcNAc(b1-2)Man(a1-3)[Neu5Ac(a2-3)Gal(b1-4)GlcNAc(b1-2)Man(a1-6)]Man(b1-4)GlcNAc(b1-4)GlcNAc
# Outline: as §1
# [18] = target: Neu5Ac(a2-6)Gal(b1-4)GlcNAc(b1-3)Gal(b1-4)GlcNAc(b1-3)Gal(b1-4)GlcNAc(b1-2)Man(a1-3)[Neu5Ac(a2-6)Gal(b1-4)GlcNAc(b1-3)Gal(b1-4)GlcNAc(b1-3)Gal(b1-4)GlcNAc(b1-2)Man(a1-6)]GalNAc
# Outline: as §1
# [19] = target: Neu5Ac(a2-6)GalNAc(b1-4)GlcNAc
# Outline: as §1
# [20] = target: Neu5Gc(a2-8)Neu5Gc(a2-3)Gal(b1-4)GlcNAc(b1-3)Gal(b1-4)GlcNAc
# Outline: as §1
binder,measurement,setting,value
B1,glycan array binding signal (z-score),[1],6.15
same,glycan array binding signal (z-score),[2],3.9
same,glycan array binding signal (z-score),[3],-0.068
same,glycan array binding signal (z-score),[4],4.11
same,glycan array binding signal (z-score),[5],3.92
same,glycan array binding signal (z-score),[6],4.05
same,glycan array binding signal (z-score),[7],4.52
same,glycan array binding signal (z-score),[8],4.12
same,glycan array binding signal (z-score),[9],3.97
same,glycan array binding signal (z-score),GlcNAc(b1-3)GalNAc,0.798
same,glycan array binding signal (z-score),[10],-0.339
same,glycan array binding signal (z-score),GlcNAc3Prop(b1-4)GlcNAc,0.177
same,glycan array binding signal (z-score),[11],-0.228
same,glycan array binding signal (z-score),[12],-0.103
same,glycan array binding signal (z-score),[13],-0.392
same,glycan array binding signal (z-score),Neu5Ac(a2-3)Gal(b1-4)Glc,-0.151
same,glycan array binding signal (z-score),[14],-0.177
same,glycan array binding signal (z-score),[15],-0.314
same,glycan array binding signal (z-score),[16],-0.33
same,glycan array binding signal (z-score),Neu5Ac(a2-6)Gal(b1-4)Glc,-0.303
same,glycan array binding signal (z-score),[17],-0.237
same,glycan array binding signal (z-score),[18],0.107
same,glycan array binding signal (z-score),[19],-0.288
same,glycan array binding signal (z-score),[20],-0.178
